The panel holds about 79,000 compounds, 15% with a hit somewhere; the sample as a whole holds those more often. Active and inactive are the calls of the source. Cut-off read from the data, not from the text of the source: active = growth inhibition above about 70%; inactive = the rest. Residues, ends and D or L forms follow the SMILES beside them. *: point of attachment. CH2Cl = ClC*
Experiment: NCI Yeast Anticancer Drug Screen. Data for the rad50EPP+ strain (AID 151);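 note: 0% = growth of vehicle-treated control cultures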
Conditions: S. cerevisiae rad50 mutant strain, active compounds read high
Experimental: Growth inhibition of yeast strains with defined genetic alterations is measured as a screen for potential anti-cancer activity. Selected strains with alterations in DNA damage repair or cell cycle control were exposed to compounds and growth inhibition was measured relative to vehicle treated controls. The strain used in this assay is rad50EPP+

Measured: growth inhibition

CCCCCC(=O)c1ccc(O)cc1O
inactive: at 1.2 µM 15% | at 3.7 µM 23% | at 11.0 µM 33% | at 33.0 µM 59%
active: at 100.0 µM 98%

S=P(N1CC1)(N1CC1)N1CC1
inactive: at 1.2 µM -4% | at 3.7 µM -5% | at 11.0 µM -4% | at 33.0 µM 7% | at 100.0 µM 34%

O=C1C=CC(=O)N1c1ccc(N2C(=O)C=CC2=O)cc1
active: at 11.0 µM 85% | at 33.0 µM 99% | at 100.0 µM 99%
inactive: at 1.2 µM 3% | at 3.7 µM 49%

C/C(=N\NC(=S)NNC(=S)N(C)c1ccccc1)c1ccccn1
inactive: at 1.2 µM 11% | at 3.7 µM 5%
active: at 11.0 µM 92% | at 33.0 µM 98% | at 100.0 µM 81%

CC(C)c1[nH]nc(C(N)=O)c1N=NN(C)C
active: at 33.0 µM 73% | at 100.0 µM 91%
inactive: at 1.2 µM -1% | at 3.7 µM 15% | at 11.0 µM 37%

CC(=O)NC(CC(C)C)C(=O)NC(Cc1ccccc1)C(=O)CCl (stereo not drawn) (Ac-Leu-Phe-CH2Cl; configuration not given here)
inactive: at 1.2 µM -3% | at 3.7 µM -4% | at 11.0 µM -1% | at 33.0 µM 9% | at 100.0 µM 52%

CC1=CC2C(C(C)C)CC1C1C(=O)OC(=O)C21 (stereo not given)
inactive: at 1.2 µM -8% | at 3.7 µM -20% | at 11.0 µM 10% | at 33.0 µM 33% | at 100.0 µM 49%

COc1cc(N(C)C)ccc1/C=C\c1ccnc2ccccc12
inactive: at 1.2 µM -2% | at 3.7 µM -2% | at 11.0 µM 10% | at 33.0 µM 16% | at 100.0 µM 12%
